In PubChem BioAssay (NCI):
Where “and” joins values, the source holds several entries; their conditions need not be identical. Equal values may be shown once. About 79,000 compounds went through this panel and 15% of them were active in at least one assay; those are over-represented in the sample as a whole. Unmarked numbers belong to inactive results. Calls of active or inactive are those of the source. No stated cut-off is given here; in the data, active means growth inhibition above about 70%; inactive means the rest.

Columns and labels:
[1] = NCI Yeast Anticancer Drug Screen. Data for the rad50 strain (AID 155);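 further: 0% = growth of vehicle-only cultures of the same strain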; details: S. cerevisiae rad50 strain growth inhibition, active compounds read high; at 50.0 µM unless noted
How it was run: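 Cells are treated with compound, grown, and their growth is then scored against vehicle-only cultures of the same repair-deficient yeast strain.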

[2] = NCI Yeast Anticancer Drug Screen. Data for the mec2-1 strain (AID 157); details: S. cerevisiae mec2-1 strain, active compounds read high; at 50.0 µM unless noted
How it was run: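 Mutant yeast (mec2-1) grown with compound; growth inhibition relative to vehicle control reported.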

[3] = NCI Yeast Anticancer Drug Screen. Data for the sgs1 mgt1 strain (AID 161);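 further: 0% = growth of cultures given vehicle only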; details: S. cerevisiae sgs1 mgt1 strain, active compounds read high; at 50.0 µM unless noted
How it was run: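 Percent growth inhibition was derived by comparing compound-exposed mutant yeast with vehicle-exposed cultures. The strain carries alterations in DNA damage repair.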

[4] = NCI Yeast Anticancer Drug Screen. Data for the cln2 rad14 strain (AID 165);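 further: 0% = growth equal to vehicle treated cultures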; details: S. cerevisiae cln2 rad14 strain, active compounds read high; at 50.0 µM unless noted
How it was run: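 Readout is yeast growth inhibition versus vehicle-treated controls, using a strain with cln2 and rad14 alterations exposed to compound.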

[5] = NCI Yeast Anticancer Drug Screen. Data for the bub3 strain (AID 167); details: S. cerevisiae bub3 mutant strain, active compounds read high; at 50.0 µM unless noted
How it was run: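 Part of a panel of yeast mutants defective in DNA damage repair or cell cycle regulation. Each strain is grown with compound, and inhibition is calculated relative to solvent-treated cultures.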

[6] = NCI Yeast Anticancer Drug Screen. Data for the mlh1 rad18 strain (AID 175); details: S. cerevisiae mlh1 rad18 strain growth inhibition, active compounds read high; at 50.0 µM unless noted
How it was run: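 Genetically defined yeast (DNA repair-deficient) exposed to compounds; growth inhibition determined relative to vehicle.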

SMILES	growth inhibition [1]	growth inhibition [2]	growth inhibition [3]	growth inhibition [4]	growth inhibition [5]	growth inhibition [6]
c1ccc(Cc2cncc(Cc3ccccc3)c2)cc1	-22.5%	1.95%	6.85%	-58.6%	55.5%	9.1%
CC(C(=O)O)c1ccc(-c2ccccc2)cc1 (stereo not given)	10.6%	13.3%	-1.85%	-12.2%	1.4%	7.1%
CC(=O)c1cccc(NC(=O)Nc2ccc(F)c([N+](=O)[O-])c2)c1	7.3%	22.9%	21.9%	3.25%	36.5%	2.75%
Clc1cccc(Cl)c1C1SCc2nc3cc4ccccc4cc3n21 (stereo not given)	-1.8%	-12.1%	24.9%	-0.55%	14%	14%
COc1ccc2nc3cc(Cl)ccc3c(Nc3ccccc3-c3ccccc3Nc3c4ccc(Cl)cc4nc4ccc(OC)cc34)c2c1	6.85%	-8.75%	-18.1%	17.5%	2.1%	-27.8%
CCN1c2ccccc2CC(CCCN(C)C)(C(N)=O)c2ccccc21 (stereo not given)	3.8%	12.3%	18.2%	9.45%	-1.85%	-8.25%
COC1C(CO)OC(O)C(O)C1O (stereo not given)	-6.75%	2.25%	-5.2%	-5.45%	-6.9%	4%
CCCCCCCCCCCCCCCCS(=O)(=O)N(/N=c1/sc2ccccc2n1C)C(=O)OCC	-29.4%	-32.3%	-13.3%	21.4%	-12.2%	-27.8%
COc1ccc(CCNCC(O)CSc2ccc(Cl)cc2)cc1OC (stereo not given)	74.8% (active)	20.4%	73% (active)	27.9%	22%	30.6%
OCCNc1cccc2ccccc12	31.6%	-4.15%	35.2%	18.9%	8.8%	37.4%
CC(=O)OCC(OC(C)=O)C(OC(C)=O)C(OC(C)=O)C(OC(C)=O)C(=O)NC1CCc2ccccc2C1 (stereo not given)	24.8%	2.6%	13.6%	30.4%	0.25%	21.9%
O=[N+]([O-])c1ccc(CC(Cl)c2ccccc2)cc1 (stereo not given)	40.8%	2.35%	39.5%	-19.1%	29.8%	63%
CN1C(=O)n2c(nc3ccccc32)C(Cl)(Cl)C1=O	13.8%	10.3%	3.25%	20.4%	34.7%	42%
CC(C)(C)CNCCO	-2.45%	-23.4%	-2%	-7.5%	-7.55%	-6.3%
O=C(CC1=Nc2nnc(-c3nnc4n3C(=O)C(CC(=O)c3cccnc3)=N4)n2C1=O)c1cccnc1	-5%	-8.55%	-1.35%	-19.2%	-6.35%	-12.7%
COc1cc(CC(C(=O)O)C(C)C(=O)c2ccc3c(c2)OCO3)cc(OC)c1OC (stereo not given)	-4.75%	0.1%	-11.9%	-24.6%	-10.4%	-15.8%
CC1CCC2COC(=O)CCC2(C)C1C (stereo not given)	5.95%	0.7%	-9.75%	-40.9%	-17.4%	-22.9%
Cc1cn(C2CC3C(COC(c4ccccc4)N3O)O2)c(=O)[nH]c1=O (stereo not given)	0.1%	-8.65%	21.2%	2.7%	-2.95%	7.15%
COc1cccc2c1C(=O)c1c(O)c(CCl)cc(OC)c1C2=O	16.9%	-4.6%	20.9%	-33%	5.6%	14.9%
CCN(CC)c1cc(C)c2cc(Cc3ccccc3)ccc2n1	35.2%	32.8%	23.9%	31.8%	65.1%	14.5%

SMILES	growth inhibition [1]	growth inhibition [2]	growth inhibition [3]	growth inhibition [4]	growth inhibition [5]	growth inhibition [6]
O=C1OC(C(O)C(O)CO)C(O)=C1O (stereo not given)	16.8% and 0.95%	3.7% and 13.8%	-11.3% and -13.8%	4.25% and -8.15%	2.75% and -8.6%	19.7% and 6.2%
O=C1OC2C(O)C(CO)OC2n2c1cc(=O)[nH]c2=O (stereo not given)	2.55%	13.9%	9.4%	-4.15%	3.5%	-5.35%
CC(C)CNC(=O)c1ccccc1Cl	-22.9%	20.1%	-5.4%	-32.4%	2.55%	-11.1%
CC1/C(=N\O)CC2C3(C)CCC2(C(C)C(=O)O)C(=O)C13 (stereo not given)	4.75%	9.1%	2.2%	8.55%	8.9%	20.6%
CCOC(=O)c1ccc(N/C(C)=C/C(=O)OC)cc1	3.45%	-8.4%	11.2%	-20.7%	1.95%	3.55%
COc1cc2c(cc1OC)C(Cl)C(c1ccc(Br)cc1)=C2Cl (stereo not given)	36.9%	67.3%	72.5% (active)	48.3%	55.4%	32.8%
O=[N+]([O-])c1cccc(Br)c1	25.9%	22.8%	-10.7%	-52.6%	3.45%	5.75%
CS1(C)=Nc2c([N+](=O)[O-])cc([N+](=O)[O-])cc2S(=O)(=O)N=1	-9.9%	-12.1%	-1.3%	-15.9%	-5%	6.55%
C/C(=N\NC(=O)c1ccncc1)c1cc(Cl)ccc1Cl	2.9%	5.4%	4.65%	8.15%	0.35%	8.7%
CC(C)=CC(=O)CNC(N)=S	36.1%	17.9%	16.4%	10.7%	0.25%	23.9%
Cc1ccc(C)n1-c1ccccc1	-12.6%	-37.5%	-7.75%	9%	-8.2%	-19.4%
Cc1cccc(-c2cc3ccccc3c(Cl)n2)n1	-4%	-23.1%	10.8%	-0.6%	7.6%	7.7%
CCOC(=O)C(Cc1cc(N)c(Oc2ccc(OC)cc2)c(N)c1)NC(C)=O (stereo not given)	-16.1%	-36.9%	-4.65%	14.9%	-9.1%	5.25%
Cc1ccc(C(=O)OCC(C)C)s1	-6.6%	1.35%	-25.8%	-40.8%	-6.55%	13.4%
CC1COC(C)(C)P(=O)(c2ccccc2)C1 (stereo not given)	-6.9%	-9%	-11.3%	16.2%	-7.15%	-27.4%
O=c1nc2sccn2c2ncccc12	-18.5%	5.35%	-11.8%	46.6%	10.9%	16.1%
COc1ccc(C2=N/C(=C\c3ccccc3)C(=O)O2)cc1	-4.05%	8.6%	28.4%	-22.4%	-4%	-0.9%
COc1cccc(C)c1NC(=O)NCCCl	17.6%	1.05%	13.2%	-25.2%	12.1%	5.05%
CCSC(=Nc1nc2ccc([N+](=O)[O-])cc2s1)SCC	43.5%	31.4%	33.5%	14.1%	25.5%	12.2%
N#CCCOc1ccc(N)cc1	0.55%	-5.2%	7.15%	3.75%	8.65%	17.6%
